Test results from PubChem BioAssay AID1159580 (chemical genetic matrix, 2015).
Out of some 5,500 compounds screened, about 2,000 (36%) were called active. Not shown: some 18% with an inconclusive outcome. Cut-off read from the data, not from the text of the source: active = normalized growth mostly below about 0.91 (no sharp cut-off); inconclusive = no clear call, values can overlap the other calls; inactive = mostly above about 0.92. Some of the results follow.

Assay: chemical genetic growth profiling, strain panel (AID 1159580);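 note: tested at 20 µM; growth read once vehicle control cultures reached saturation at 30 °C; 1 = growth at the plate median or of vehicle wells; lower values mean less growth of the strain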
Settings: growth OD
[1] = S. cerevisiae deletion strains, locus YDL101C, strain DUN1, stronger effect = lower value
[2] = S. cerevisiae deletion strains, locus YHR030C, strain SLT2, stronger effect = lower value

Measured: normalized growth

Cn1c2c(c3ccccc31)/C(=N\OC(=O)c1ccc(Cl)cc1Cl)CCC2
inactive: S. cerevisiae deletion strains, locus YAL013W, strain DEP1, stronger effect = lower value 1.01 | S. cerevisiae deletion strains, locus YBR229C, strain ROT2, stronger effect = lower value 1.03 | [1] 1.02 | S. cerevisiae deletion strains, locus YDL134C, strain PPH21, stronger effect = lower value 1.02 | S. cerevisiae deletion strains, locus YDR150W, strain NUM1, stronger effect = lower value 1.04 | S. cerevisiae deletion strains, locus YEL061C, strain CIN8, stronger effect = lower value 0.957 | S. cerevisiae deletion strains, locus YGR078C, strain PAC10, stronger effect = lower value 1.03 | S. cerevisiae deletion strains, locus YGR229C, strain SMI1, stronger effect = lower value 1.02 | [2] 1.07 | S. cerevisiae deletion strains, locus YHR087W, strain rtc3, stronger effect = lower value 0.986 | S. cerevisiae deletion strains, locus YJL187C, strain SWE1, stronger effect = lower value 1.01 | S. cerevisiae deletion strains, locus YJR043C, strain POL32, stronger effect = lower value 1.02 | S. cerevisiae deletion strains, locus YJR075W, strain HOC1, stronger effect = lower value 1.01 | S. cerevisiae deletion strains, locus YKL190W, strain CNB1, stronger effect = lower value 1.01 | S. cerevisiae deletion strains, locus YLR039C, strain RIC1, stronger effect = lower value 1.01 | S. cerevisiae deletion strains, locus YLR058C, strain SHM2 (second series), stronger effect = lower value 1.02 | S. cerevisiae deletion strains, locus YLR085C, strain ARP6, stronger effect = lower value 0.977 | S. cerevisiae deletion strains, locus YLR262C, strain YPT6, stronger effect = lower value 1.15 | S. cerevisiae deletion strains, locus YML094W, strain GIM5, stronger effect = lower value 1 | S. cerevisiae deletion strains, locus YMR219W, strain ESC1, stronger effect = lower value 1 | S. cerevisiae deletion strains, locus YMR263W, strain SAP30, stronger effect = lower value 0.986 | S. cerevisiae deletion strains, locus YNL128W, strain TEP1, stronger effect = lower value 1.01 | S. cerevisiae deletion strains, locus YNL153C, strain GIM3, stronger effect = lower value 1.04 | S. cerevisiae deletion strains, locus YNL298W, strain CLA4 (second series), stronger effect = lower value 1.01 | S. cerevisiae deletion strains, locus YNL322C, strain KRE1, stronger effect = lower value 1.01 | S. cerevisiae deletion strains, locus YNR030W, strain Alg12, stronger effect = lower value 1.03 | S. cerevisiae deletion strains, locus YPL055C, strain LGE1, stronger effect = lower value 0.982 | S. cerevisiae deletion strains, locus YPL241C, strain CIN2, stronger effect = lower value 0.98 | S. cerevisiae deletion strains, locus YPR135W, strain CTF4, stronger effect = lower value 1.11 | S. cerevisiae strains, strain wild type, stronger effect = lower value 1.02

O=C(O/N=C1/CCCc2[nH]c3ccccc3c21)C1CCCCC1
inactive: S. cerevisiae deletion strains, locus YAR019C, strain CDC15, stronger effect = lower value 0.972 | S. cerevisiae deletion strains, locus YBL105C, strain PKC1, stronger effect = lower value 0.959 | S. cerevisiae deletion strains, locus YBR135W, strain CKS1, stronger effect = lower value 0.964 | S. cerevisiae deletion strains, locus YBR136W, strain MEC1, stronger effect = lower value 0.947 | S. cerevisiae deletion strains, locus YBR160W, strain CDC28, stronger effect = lower value 0.962 | S. cerevisiae deletion strains, locus YDL017W, strain CDC7, stronger effect = lower value 0.955 | S. cerevisiae deletion strains, locus YDL028C, strain MPS1, stronger effect = lower value 0.962 | [1] 0.973 | S. cerevisiae deletion strains, locus YDL108W, strain KIN28, stronger effect = lower value 0.931 | S. cerevisiae deletion strains, locus YDL132W, strain cdc53, stronger effect = lower value 0.97 | S. cerevisiae deletion strains, locus YDL214C, strain PRR2, stronger effect = lower value 0.881 | S. cerevisiae deletion strains, locus YDR052C, strain DBF4, stronger effect = lower value 0.971 | S. cerevisiae deletion strains, locus YDR054C, strain cdc34, stronger effect = lower value 0.951 | S. cerevisiae deletion strains, locus YDR226W, strain ADK1, stronger effect = lower value 0.962 | S. cerevisiae deletion strains, locus YDR477W, strain SNF1, stronger effect = lower value 0.905 | S. cerevisiae deletion strains, locus YER123W, strain YCK3, stronger effect = lower value 0.821 | S. cerevisiae deletion strains, locus YER133W, strain GLC7, stronger effect = lower value 0.888 | S. cerevisiae deletion strains, locus YFL009W, strain cdc4, stronger effect = lower value 0.973 | S. cerevisiae deletion strains, locus YFL029C, strain CAK1, stronger effect = lower value 0.966 | S. cerevisiae deletion strains, locus YFR003C, strain YPI1, stronger effect = lower value 0.961 | S. cerevisiae deletion strains, locus YFR019W, strain FAB1, stronger effect = lower value 0.918 | S. cerevisiae deletion strains, locus YFR028C, strain CDC14, stronger effect = lower value 0.975 | S. cerevisiae deletion strains, locus YGR040W, strain KSS1, stronger effect = lower value 0.856 | S. cerevisiae deletion strains, locus YGR052W, strain FMP48, stronger effect = lower value 0.914 | S. cerevisiae deletion strains, locus YGR092W, strain DBF2, stronger effect = lower value 0.845 | [2] 0.971 | S. cerevisiae deletion strains, locus YHR079C, strain IRE1, stronger effect = lower value 0.963 | S. cerevisiae deletion strains, locus YHR082C, strain KSP1, stronger effect = lower value 0.899 | S. cerevisiae deletion strains, locus YHR205W, strain SCH9, stronger effect = lower value 0.873 | S. cerevisiae deletion strains, locus YIL147C, strain SLN1, stronger effect = lower value 0.962 | S. cerevisiae deletion strains, locus YJL095W, strain BCK1, stronger effect = lower value 0.942 | S. cerevisiae deletion strains, locus YJL128C, strain PBS2, stronger effect = lower value 0.935 | S. cerevisiae deletion strains, locus YJL157C, strain FAR1, stronger effect = lower value 0.884 | S. cerevisiae deletion strains, locus YJR016C, strain ILV3, stronger effect = lower value 0.951 | S. cerevisiae deletion strains, locus YJR066W, strain TOR1 (second series), stronger effect = lower value 0.902 | S. cerevisiae deletion strains, locus YJR066W, strain TOR1, stronger effect = lower value 0.895 | S. cerevisiae deletion strains, locus YKL048C, strain ELM1, stronger effect = lower value 0.925 | S. cerevisiae deletion strains, locus YKL067W, strain YNK1, stronger effect = lower value 0.909 | S. cerevisiae deletion strains, locus YKL101W, strain HSL1, stronger effect = lower value 0.878 | S. cerevisiae deletion strains, locus YKL193C, strain SDS22, stronger effect = lower value 0.97 | S. cerevisiae deletion strains, locus YKL203C, strain TOR2, stronger effect = lower value 0.931 | S. cerevisiae deletion strains, locus YLR113W, strain HOG1, stronger effect = lower value 0.966 | S. cerevisiae deletion strains, locus YLR133W, strain CKI1, stronger effect = lower value 0.9 | S. cerevisiae deletion strains, locus YLR403W, strain SFP1, stronger effect = lower value 0.903 | S. cerevisiae deletion strains, locus YML070W, strain DAK1, stronger effect = lower value 0.846 | S. cerevisiae deletion strains, locus YMR001C, strain CDC5, stronger effect = lower value 0.966 | S. cerevisiae deletion strains, locus YMR205C, strain PFK2 (second series), stronger effect = lower value 0.895 | S. cerevisiae deletion strains, locus YMR277W, strain FCP1, stronger effect = lower value 0.956 | S. cerevisiae deletion strains, locus YNL006W, strain LST8, stronger effect = lower value 0.992 | S. cerevisiae deletion strains, locus YNL020C, strain ARK1, stronger effect = lower value 0.872 | S. cerevisiae deletion strains, locus YNL161W, strain CBK1, stronger effect = lower value 0.963 | S. cerevisiae deletion strains, locus YNL183C, strain NPR1, stronger effect = lower value 0.896 | S. cerevisiae deletion strains, locus YNL207W, strain RIO2, stronger effect = lower value 0.959 | S. cerevisiae deletion strains, locus YNL222W, strain SSU72, stronger effect = lower value 0.967 | S. cerevisiae deletion strains, locus YNL307C, strain MCK1 (second series), stronger effect = lower value 0.911 | S. cerevisiae deletion strains, locus YOL078W, strain AVO1, stronger effect = lower value 0.963 | S. cerevisiae deletion strains, locus YOL136C, strain PFK27, stronger effect = lower value 0.857 | S. cerevisiae deletion strains, locus YOR061W, strain CKA2, stronger effect = lower value 0.845 | S. cerevisiae deletion strains, locus YOR119C, strain RIO1, stronger effect = lower value 0.948 | S. cerevisiae deletion strains, locus YOR231W, strain MKK1, stronger effect = lower value 0.951 | S. cerevisiae deletion strains, locus YOR329C, strain SCD5, stronger effect = lower value 0.972 | S. cerevisiae deletion strains, locus YPL031C, strain PHO85, stronger effect = lower value 0.894 | S. cerevisiae deletion strains, locus YPL153C, strain RAD53, stronger effect = lower value 0.887 | S. cerevisiae deletion strains, locus YPL204W, strain HRR25, stronger effect = lower value 0.908 | S. cerevisiae deletion strains, locus YPL209C, strain IPL1, stronger effect = lower value 0.965 | S. cerevisiae deletion strains, locus YPL256C, strain CLN2, stronger effect = lower value 0.933 | S. cerevisiae deletion strains, locus YPR025C, strain CCL1, stronger effect = lower value 0.961 | S. cerevisiae deletion strains, locus YPR106W, strain ISR1, stronger effect = lower value 0.962 | S. cerevisiae deletion strains, locus YPR111W, strain DBF20, stronger effect = lower value 0.969 | S. cerevisiae deletion strains, strain NNK1, stronger effect = lower value 0.967 | S. cerevisiae deletion strains, strain TSCII, stronger effect = lower value 0.967
